# Results from PubChem BioAssay (NCI).
# This is part of a sample that, as a whole, favours compounds with a hit. Of some 83,000 tested, about 20% had one in any assay.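 Each cell line was grown in a 96-well plate and treated with one concentration of compound for 48 hours. Values below 10 were considered active.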 Values without a mark were called inactive. Calls of active or inactive are those of the source.
# Tested on: HCT-116 colon
# Test: NCI-60 one-dose screen, 48 h (100 = growth as untreated, 0 = no growth, -100 = all killed)
# Conditions: 10 µM unless noted
row,Structure (SMILES),growth
1,O=S(=O)(c1ccc(NCSc2nc3ccccc3s2)cc1)c1ccc(NCSc2nc3ccccc3s2)cc1,86.5%
2,COc1cc(/C=C2\CN(S(=O)(=O)c3ccc(C)cc3)C/C(=C\c3cc(CN4CCCC4)c(O)c(OC)c3)C2=O)cc(CN2CCCC2)c1O,-91.7% (active)
3,Cc1cccc(CN(Nc2ccccc2)c2ccccc2)n1,95.5%
4,O=C(NS(=O)(=O)c1ccccc1)n1cc(-c2ccncc2)c(-c2cc(O)cc(Cl)c2)n1,91.7%
5,CCCCN(CCC#N)C(N)=O,106%
6,CCOC(=O)/C(=C/c1ccc([N+](=O)[O-])cc1)C(=O)c1ccccc1,-8.58% (active)
7,N#Cc1c(-c2ccc(F)cc2)cc(-c2cccc(Cl)c2)[nH]c1=O,67.1%
8,O=C(Nc1cccc(Cn2c(=O)[nH]c3ccc(Oc4ncccn4)cc3c2=O)c1)c1cccc(Cl)c1,52.6%
9,O=C1c2c(c3c4cccnc4[nH]c3c3ccc4ccccc4c23)C(=O)N1O,26.5%
10,COC(=O)c1nc(-c2ccccc2)oc1S(=O)(=O)N1CCN(c2ccc(OC)cc2)CC1,60.9%
11,O=C1c2ccccc2-c2c1c1ccncc1c(=O)n2CCCn1ccnc1,5.31% (active)
12,COc1cc(-c2c(-c3ccccc3)c[nH]c2C(=O)NCCCO)c(OC)c2c1OCO2,106%
13,C=C(C)Cn1c(SCC(=O)c2cccs2)nc2sc3c(c2c1=O)CCCC3,29.3%
14,CNC1=C([N+](=O)[O-])C(c2ccc(OC)cc2)C(C#N)=C(c2ccc[nH]2)O1 (stereo not given),99%
15,Cn1cc(-c2nc(-c3c[nH]c4c(Cl)nccc34)cs2)c2ccccc21,94.4%
16,N/C(=N\c1nc2ccccc2s1)NC(=O)Nc1ccccc1,17.1%
17,C#Cc1ccc(NC(=O)Cc2ccc(/C=C/C(=O)c3nccn3C)cc2)cc1,21.6%
18,Cc1cc2c(C(C)C)c(O)c(O)c(/C=N/O)c2c(O)c1-c1c(C)cc2c(C(C)C)c(O)c(O)c(/C=N/O)c2c1O,18%
19,O=C(Nc1ccc2[nH]ncc2c1)c1csc(Nc2ccccc2)n1,35.3%
20,COC(=O)c1nc(-c2ccccc2)oc1S(=O)(=O)NCC(c1ccc(Cl)cc1)N1CCCCC1 (stereo not given),78%
21,O=C(Nc1ccc(Oc2cccc(F)c2)c(Cl)c1)c1cnccn1,32%
22,COc1ccc(Nc2nc(Nc3cc(C)[nH]n3)c3cc(OC)c(OC)cc3n2)cc1,-54.4% [20 µM] (active)
23,COC(=O)c1cc(-c2ccc(OC)c(OC)c2)[nH]c1N/N=C/c1c(Cl)cccc1Cl,14.5%
24,CC(C)=CCC[C@](C)(O)C1CC[C@]2(C)[C@@H]1CC[C@@H]1[C@@]3(C)CC/C(=N\OCCC#N)C(C)(C)[C@@H]3CC[C@]12C (stereo not given in full),66.2%
25,N#C/C(=C\c1cccc2cnccc12)N1N=NC2C=CC=CC21 (stereo not given),14.2%

# Tested on: HCC-2998 colon
# Test: as above
# Conditions: 10 µM unless noted
row,Structure (SMILES),growth
1,Cc1cc(=O)oc2cc(Oc3nc(-c4ccccc4)cn4c(-c5ccccc5)cnc34)ccc12,81%
2,Cc1ccc2c(n1)C[C@H](C(C)(C)O)CC[C@H]2C,102%
3,Nc1nc(N)c2c(n1)NC(c1cccc(Nc3ccnc4cc(C(F)(F)F)ccc34)c1)CC(c1ccc(Cl)cc1)=N2 (stereo not given),51.8%
4,C(CCCSC1=NCCN1)CCSC1=NCCN1,103%
5,O=S(=O)(Nc1ccc(Br)cc1)c1ccc(-c2cnc(C3CC3)o2)cc1,56.2%
6,COc1cc(C(=O)/C=C/c2c(-c3cccs3)nc3sc(C)cn23)cc(OC)c1OC,20.2%
7,Nc1nc(=O)n([C@H]2CC=C(CO)O2)cc1F,104%
8,COc1ccc(Nc2nccc(Nc3ccc4[nH]ncc4c3)n2)cc1,63.4%
9,Cc1[nH]c(C(=O)Nc2ccccc2OC2CCNC2)c(Cl)c1Cl (stereo not given),94.4%
10,CCN1CCN(CCOc2ccc(CNc3ccc4nc(CCC5CCCCC5)[nH]c4c3)cc2)CC1,4.19% (active)
11,CCCCCCCCCCCCCC[n+]1ccc2c(C)c3c(c(C)c2c1)c1cc(O)ccc1n3CC,-64.6% (active)
12,CCCc1cc(CCC)n2nc(N)nc2n1,98.1%
13,O=S(=O)(c1ccc(NCSc2nc3ccccc3s2)cc1)c1ccc(NCSc2nc3ccccc3s2)cc1,95.5%
14,COc1cc(/C=C2\CN(S(=O)(=O)c3ccc(C)cc3)C/C(=C\c3cc(CN4CCCC4)c(O)c(OC)c3)C2=O)cc(CN2CCCC2)c1O,-89.5% (active)
15,Cc1cccc(CN(Nc2ccccc2)c2ccccc2)n1,112%
16,O=C(NS(=O)(=O)c1ccccc1)n1cc(-c2ccncc2)c(-c2cc(O)cc(Cl)c2)n1,128%
17,CCCCN(CCC#N)C(N)=O,103%
18,CCOC(=O)/C(=C/c1ccc([N+](=O)[O-])cc1)C(=O)c1ccccc1,47.7%

row,Structure (SMILES),growth
1,N#Cc1c(-c2ccc(F)cc2)cc(-c2cccc(Cl)c2)[nH]c1=O,94.2%
2,O=C(Nc1cccc(Cn2c(=O)[nH]c3ccc(Oc4ncccn4)cc3c2=O)c1)c1cccc(Cl)c1,84.6%
3,O=C1c2c(c3c4cccnc4[nH]c3c3ccc4ccccc4c23)C(=O)N1O,77.2%
4,COC(=O)c1nc(-c2ccccc2)oc1S(=O)(=O)N1CCN(c2ccc(OC)cc2)CC1,104%
5,O=C1c2ccccc2-c2c1c1ccncc1c(=O)n2CCCn1ccnc1,73.9%
6,COc1cc(-c2c(-c3ccccc3)c[nH]c2C(=O)NCCCO)c(OC)c2c1OCO2,110%
7,C=C(C)Cn1c(SCC(=O)c2cccs2)nc2sc3c(c2c1=O)CCCC3,76.1%
8,CNC1=C([N+](=O)[O-])C(c2ccc(OC)cc2)C(C#N)=C(c2ccc[nH]2)O1 (stereo not given),100%
9,Cn1cc(-c2nc(-c3c[nH]c4c(Cl)nccc34)cs2)c2ccccc21,94.5%
10,C#Cc1ccc(NC(=O)Cc2ccc(/C=C/C(=O)c3nccn3C)cc2)cc1,82.3%
11,Cc1cc2c(C(C)C)c(O)c(O)c(/C=N/O)c2c(O)c1-c1c(C)cc2c(C(C)C)c(O)c(O)c(/C=N/O)c2c1O,16.1%
12,O=C(Nc1ccc2[nH]ncc2c1)c1csc(Nc2ccccc2)n1,62.5%
13,COC(=O)c1nc(-c2ccccc2)oc1S(=O)(=O)NCC(c1ccc(Cl)cc1)N1CCCCC1 (stereo not given),117%
14,O=C(Nc1ccc(Oc2cccc(F)c2)c(Cl)c1)c1cnccn1,56.2%
15,COc1ccc(Nc2nc(Nc3cc(C)[nH]n3)c3cc(OC)c(OC)cc3n2)cc1,-73.3% [20 µM] (active)
16,CC(C)=CCC[C@](C)(O)C1CC[C@]2(C)[C@@H]1CC[C@@H]1[C@@]3(C)CC/C(=N\OCCC#N)C(C)(C)[C@@H]3CC[C@]12C (stereo not given in full),84.5%
17,N#C/C(=C\c1cccc2cnccc12)N1N=NC2C=CC=CC21 (stereo not given),91.7%
